Results on 15 compounds are retold here after PubChem BioAssay (Tox21).

Test [1] is described as follows: qHTS RealTime-Glo MT Cell Viability Assay in HEK293 cells - 16 hour (AID 1224872). Note: nearly all actives have a fitted effect of over 50% in size. Note: potency is the fitted concentration of half-maximal effect. An outline of the steps:
(§1)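 Nonlytic real-time viability readout: viable cells convert prosubstrate to NanoLuc substrate, giving luminescence proportional to live cell number. HEK293, 600 cells/well, compound added after 5 h, continuous culture at 37 C.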
On the technique in general: In qHTS, concentration-response curves come from the screen itself.

Test [2] is described as follows: qHTS RealTime-Glo MT Cell Viability Assay in HEK293 cells - 40 hour (AID 1224874). Note: nearly all actives have a fitted effect of over 50% in size. Note: potency is the fitted concentration of half-maximal effect. The settings on record: RealTime-Glo luminescence; max response: active compounds read low. In outline:
(§2)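 600 HEK293 cells per well, dispensed already mixed with RealTime-Glo MT reagents. Compound dosing came 5 h later. The same wells were read for luminescence at 0, 8, 16, 24, 32 and 40 h of exposure at 37 C.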

Test [3] is described as follows: A CellTox Green Cytotoxicity Assay to monitor cytotoxicity in HEK293 cells - 24 hour (AID 1224875). Note: nearly all actives have a fitted effect of over 45% in size. Note: potency is the fitted concentration of half-maximal effect. In outline:
(§3)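 Dead-cell fluorescence measured kinetically: asymmetric cyanine dye, HEK293, 600 cells/well, 5 h settle, 23 nL cpd/DMSO, 37 C, reads 0–40 h every 8 h.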

Test [4] in a line: A CellTox Green Cytotoxicity Assay to monitor cytotoxicity in HepG2 cells - 16 hour (AID 1224876). Note: nearly all actives have a fitted effect of over 45% in size. Note: potency is the fitted concentration of half-maximal effect. In outline: (§4)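 First, HepG2 cells (600/well) mixed with reagent were plated; second, after 5 h at 37 C they received compounds via pintool; third, fluorescence was measured at 0 h through 40 h at 8 h intervals.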
Test [5] can be described thus: A CellTox Green Cytotoxicity Assay to monitor cytotoxicity in HepG2 cells - 24 hour (AID 1224878). Note: nearly all actives have a fitted effect of over 45% in size. Note: potency is the fitted concentration of half-maximal effect. An outline of the steps:
as §4

Test [6] in a line: A CellTox Green Cytotoxicity Assay to monitor cytotoxicity in HepG2 cells - 40 hour (AID 1224879). Note: nearly all actives have a fitted effect of over 40% in size. Note: potency is the fitted concentration of half-maximal effect. An outline of the steps:
as §4

Test [7] can be described thus: qHTS RealTime-Glo MT Cell Viability Assay in HEK293 cells - 0 hour (AID 1224880). Note: nearly all actives have a fitted effect of over 45% in size. Note: potency is the fitted concentration of half-maximal effect. In outline: as §2
Test [8] is described as follows: A CellTox Green Cytotoxicity Assay to monitor cytotoxicity in HEK293 cells - 32 hour (AID 1224881). Note: nearly all actives have a fitted effect of over 40% in size. Note: potency is the fitted concentration of half-maximal effect. An outline of the steps: as §3
The nature of test [9]: A CellTox Green Cytotoxicity Assay to monitor cytotoxicity in HepG2 cells - 0 hour (AID 1224882). Note: nearly all actives have a fitted effect of over 35% in size. Note: potency is the fitted concentration of half-maximal effect. In outline:
as §4

Test [10] in a line: A CellTox Green Cytotoxicity Assay to monitor cytotoxicity in HepG2 cells - 32 hour (AID 1224883). Note: nearly all actives have a fitted effect of over 50% in size. Note: potency is the fitted concentration of half-maximal effect. An outline of the steps: as §4
A short description of test [11]: qHTS RealTime-Glo MT Cell Viability Assay in HEK293 cells - 24 hour (AID 1224886). Note: nearly all actives have a fitted effect of over 50% in size. Note: potency is the fitted concentration of half-maximal effect. In outline:
as §1

Test [12] can be described thus: qHTS RealTime-Glo MT Cell Viability Assay in HEK293 cells - 8 hour (AID 1224887). Note: nearly all actives have a fitted effect of over 50% in size. Note: potency is the fitted concentration of half-maximal effect. In outline: as §2
Test [13] in a line: qHTS RealTime-Glo MT Cell Viability Assay in HepG2 cells - 0 hour (AID 1224889). Note: nearly all actives have a fitted effect of over 50% in size. Note: potency is the fitted concentration of half-maximal effect. In outline:
(§5)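 Luminescence read-out: viable HepG2 cells reduce a prosubstrate to a NanoLuc substrate, giving a signal proportional to live cell number. Reads taken at 0, 8, 16, 24, 32 and 40 h of compound exposure at 37 C.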

Test [14] in a line: A CellTox Green Cytotoxicity Assay to monitor cytotoxicity in HepG2 cells - 8 hour (AID 1224890). Note: nearly all actives have a fitted effect of over 45% in size. Note: potency is the fitted concentration of half-maximal effect. An outline of the steps: as §4
The nature of test [15]: qHTS assay to identify small molecule antagonists of the estrogen receptor alpha (ER-alpha) signaling pathway using the BG1 cell line in the presence of 0.1 nM 17-beta-estradiol - cell viability counter screen (AID 1259241). Note: nearly all actives have a fitted effect of over 40% in size. An outline of the steps: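 In this screen, hormone-deprived VM7Luc4E2 cells were seeded at 4,000 per well, dosed with compound and 0.1 nM estradiol final, and incubated 22 hr at 37C and 5% CO2; fluorogenic live-cell protease signal reported viability.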

The nature of test [16]: qHTS RealTime-Glo MT Cell Viability Assay in HepG2 cells - 32 hour (AID 1224877). Note: nearly all actives have a fitted effect of over 55% in size. Note: potency is the fitted concentration of half-maximal effect. In outline: as §5
Test [17] is described as follows: A CellTox Green Cytotoxicity Assay to monitor cytotoxicity in HEK293 cells - 8 hour (AID 1224884). Note: nearly all actives have a fitted effect of over 35% in size. Note: potency is the fitted concentration of half-maximal effect. In outline: as §3
Test [18] can be described thus: qHTS RealTime-Glo MT Cell Viability Assay in HepG2 cells - 8 hour (AID 1224873). Note: nearly all actives have a fitted effect of over 55% in size. An outline of the steps:
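HepG2 cells mixed with RealTime-Glo MT reagents (NanoLuc plus cell-permeant prosubstrate) were seeded at 600 cells/well, incubated 5 h at 37 C/5% CO2, then pinned with compounds in DMSO; nonlytic luminescence tracked viability during 40 h treatment.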

The nature of test [19]: qHTS RealTime-Glo MT Cell Viability Assay in HepG2 cells - 16 hour (AID 1224885). Note: nearly all actives have a fitted effect of over 50% in size. Note: potency is the fitted concentration of half-maximal effect. An outline of the steps:
as §5

The nature of test [20]: A CellTox Green Cytotoxicity Assay to monitor cytotoxicity in HEK293 cells - 16 hour (AID 1224888). Note: nearly all actives have a fitted effect of over 35% in size. Note: potency is the fitted concentration of half-maximal effect. An outline of the steps:
as §3

Several values for one entry are separate records, joined by “and”; a condition that tells them apart may be missing. Identical values can stand only once. Values without a mark were called inactive. Records with an inconclusive call do not appear. Activity calls are given as the source filed them. Calls come from the whole dose curve; as a rule, active = well fitted curve in the direction sought with a large enough effect in the repeat runs; inconclusive = weak or mixed curves; inactive = no such curve, though single readings can be large; an effect the other way counts as inactive or inconclusive.
% is set by controls: 0 for no effect and ±100 for the full control effect.

Consider `CCCCCCOc1cc(C)c(O)c(C)c1C`, for which the Potency in test [1] was 14 µM (active); in test [2], 19.7 µM (active); in test [3] it was 44.2 µM (active); in test [4] it was 24.8 µM (active); in test [5], 24.8 µM (active); in [6] it was 24.8 µM (active). The Potency in [8] was 44.2 µM (active); in [10], 24.8 µM (active); in test [11], 15.7 µM (active); in test [12], 14 µM (active); in test [14], 35.1 µM (active). Further, the Potency entry in test [7], in test [9], in [13] and in [15] was “inactive” each time.
Regarding `O=C1NC2CCCCN2C12CCN(CCCN1c3ccccc3CCc3ccc(Cl)cc31)CC2` (centres undefined), the Potency in [1] is 8.49 µM (active); in test [3], 19 µM (active); in [4], 23.9 µM (active); in test [16] it was 23.9 µM (active); in [5], 23.9 µM (active); in test [6], 23.9 µM (active). Further, the Potency is 21.3 µM (active) in test [8], 23.9 µM (active) in [10], 8.49 µM (active) in test [11] and 6.01 µM (active) in [12]. Moreover, the Potency result in [7], in test [9], in [17] and in test [13] was “inactive” in each case.
In the case of `O=c1cccc[nH]1`, the Potency result in test [18], in test [3], in test [4], in test [16], in test [5] and in test [6] was “inactive” in each case. In addition, the Potency result in test [7], in test [8], in [9], in test [10], in test [17] and in test [19] was “inactive” in each case. Further, the Potency entry in [11], in test [12], in test [20] and in test [13] was “inactive” throughout. Also, the max response in test [2] was 12.2%.
Regarding `O=C1Nc2ccc(Cl)cc2[C@@](C#CC2CC2)(C(F)(F)F)O1`, the Potency in test [1] is 21.3 µM (active); in [2], 23.9 µM (active); in [11], 23.9 µM (active); in [12], 23.9 µM (active). Besides, the Potency entry in [7], in [9], in [13] and in [15] was “inactive” each time.
Regarding `CCN(CC)CCOc1ccc(C(O)(Cc2ccc(Cl)cc2)c2ccc(C)cc2)cc1` (centres undefined), the Potency in test [1] is 21.3 µM (active); in test [3], 23.9 µM (active); in [4] it was 23.9 µM (active); in [16] it was 19 µM (active); in test [5], 21.3 µM (active); in test [6] it was 15.1 µM (active). In addition, the Potency in test [8] was 23.9 µM (active); in test [10], 15.1 µM (active); in test [19], 23.9 µM (active); in test [11] it was 19 µM (active); in [12] it was 21.3 µM (active). The Potency entry in test [7], in test [9], in test [17] and in [15] was “inactive” in each case.
With `CNC(=O)c1cc(Oc2ccc(NC(=O)Nc3ccc(Cl)c(C(F)(F)F)c3)cc2)ccn1`, the Potency in test [1] is 3.01 µM (active); in [2] it was 3.01 µM (active); in test [12], 4.25 µM (active). In addition, the Potency entry in [3], in [4], in test [5], in test [7], in test [8] and in test [17] was “inactive” each time. Further, in [14], the Potency entry is “inactive”.
As to `CCOC(=O)N1CCC(=C2c3ccc(Cl)cc3CCc3cccnc32)CC1`, the Potency is 21.9 µM (active) and 8.49 µM (active) in [1]; 19.5 µM (active) and 16.9 µM (active) in [2]; 54.9 µM (active) in test [6]; 21.9 µM (active) and 16.9 µM (active) in test [11]; 21.9 µM (active) in [12]. Further, the Potency result in [16], in test [7], in test [8], in [9], in [17] and in test [14] was “inactive” each time. In test [15], the Potency entry was “inactive”.
For `Clc1ccc(C(Cn2ccnc2)OCc2ccsc2Cl)c(Cl)c1` (centres undefined), the Potency is 15.1 µM (active) in test [1], 21.3 µM (active) in test [5], 23.9 µM (active) in [6] and 23.9 µM (active) in test [10]. The Potency result in test [3], in [7], in [9], in [17], in test [20] and in test [13] was “inactive” in each case. For the same compound, the Potency entry in test [14] and in test [15] was “inactive” throughout.
Consider `CCCCCCC(C)Nc1ccc(Nc2ccccc2)cc1` (centres undefined), for which the Potency was 19.5 µM (active) in test [1], 21.9 µM (active) in [2], 21.9 µM (active) in test [11] and 19.5 µM (active) in [12]. The Potency entry in test [3], in test [4], in [5], in test [6], in [9] and in test [10] was “inactive” throughout. Moreover, the Potency entry in [17], in test [14] and in [15] was “inactive” in each case.
Turning to `C[n+]1c2cc(N)ccc2cc2ccc(N)cc21` (tested in a mixture with another compound), the Potency in [1] was 21.3 µM (active); in [2], 4.77 µM (active); in [3], 23.9 µM (active); in test [4], 23.9 µM (active); in [5] it was 21.3 µM (active); in test [6], 21.3 µM (active). The Potency in test [9] is 23.9 µM (active); in [10], 21.3 µM (active); in test [17], 23.9 µM (active); in test [20], 23.9 µM (active); in [14] it was 23.9 µM (active). The Potency entry in test [7] and in [13] was “inactive” each time.
As for `CCCCCCCCCCCCN(CCO)CCO`, the Potency was 48.8 µM (active) in [1]; 38.7 µM (active) in [2]; 54.7 µM (active) in test [3]; 43.5 µM (active) in [16]; 24.4 µM (active) in [5]; 19.4 µM (active) in [6]. Also, the Potency in test [8] was 54.7 µM (active); in test [10], 17.3 µM (active); in [19], 48.8 µM (active); in [11] it was 43.5 µM (active). In addition, the Potency result in test [9] and in test [15] was “inactive” each time.
Take `COC(=O)C1=C(C)NC(C)=C(C(=O)OCCCN2CCC(c3ccccc3)(c3ccccc3)CC2)C1c1cccc([N+](=O)[O-])c1` (centres undefined): the Potency in test [1] was 9.52 µM (active); in test [2] it was 10.7 µM (active); in [11], 10.7 µM (active); in test [12], 16.9 µM (active). Moreover, the Potency entry in [3], in test [5], in [7], in [8], in test [9] and in [17] was “inactive” throughout. For the same compound, the Potency entry in [20], in test [13], in test [14] and in test [15] was “inactive” each time.
On to `CCC(C)(C)c1cc(O)c(C(C)(C)CC)cc1O`, for which the Potency in [1] was 21.9 µM (active); in test [6] it was 49 µM (active); in test [10], 49 µM (active); in test [12], 21.9 µM (active). Further, the Potency result in test [4], in test [7], in test [9], in test [17], in test [13] and in test [14] was “inactive” each time. Further, the Potency result in [15] is “inactive”.
Take `CC(C)(C)c1cc(/C=C2\SC(=N)NC2=O)cc(C(C)(C)C)c1O`: the Potency in [1] is 43.6 µM (active); in test [2], 49 µM (active); in test [4], 43.6 µM (active); in test [5], 43.6 µM (active); in test [6], 43.6 µM (active); in test [10] it was 43.6 µM (active). For the same compound, the Potency in test [11] and in [14] was 49 µM (active) in each case. Also, the Potency entry in [7], in test [9], in test [17], in test [13] and in [15] was “inactive” each time.
As to `CCOC(=O)C1=C(C)NC(C)=C(C(=O)OCC)C1c1ccccc1/C=C/C(=O)OC(C)(C)C`, the Potency result in test [1], in test [3], in test [4], in test [5], in test [6] and in [8] was “inactive” in each case. Besides, the Potency result in test [10], in [17], in [11], in test [12], in [20] and in test [14] was “inactive” each time. In test [15], the Potency entry is “inactive”. Also, the Potency is 3.79 µM (active) in [7] and 3.38 µM (active) in test [13].
